Source: PubChem BioAssay (National Center for Advancing Translational Sciences (NCATS))
TDP1 inh = inhibitors of human tyrosyl-DNA phosphodiesterase TDP1. Q9NUW8. recombinant TDP1, AlphaScreen DNA substrate cleavage. Potency, µM (top dose mostly 130 µM), most hits filed as inhibitors. actives 0.28% (n = 350,000). AID 485290; further: nearly all actives have a fitted effect of over 40% in size
Target sequence (Q9NUW8 whole entry, looked up): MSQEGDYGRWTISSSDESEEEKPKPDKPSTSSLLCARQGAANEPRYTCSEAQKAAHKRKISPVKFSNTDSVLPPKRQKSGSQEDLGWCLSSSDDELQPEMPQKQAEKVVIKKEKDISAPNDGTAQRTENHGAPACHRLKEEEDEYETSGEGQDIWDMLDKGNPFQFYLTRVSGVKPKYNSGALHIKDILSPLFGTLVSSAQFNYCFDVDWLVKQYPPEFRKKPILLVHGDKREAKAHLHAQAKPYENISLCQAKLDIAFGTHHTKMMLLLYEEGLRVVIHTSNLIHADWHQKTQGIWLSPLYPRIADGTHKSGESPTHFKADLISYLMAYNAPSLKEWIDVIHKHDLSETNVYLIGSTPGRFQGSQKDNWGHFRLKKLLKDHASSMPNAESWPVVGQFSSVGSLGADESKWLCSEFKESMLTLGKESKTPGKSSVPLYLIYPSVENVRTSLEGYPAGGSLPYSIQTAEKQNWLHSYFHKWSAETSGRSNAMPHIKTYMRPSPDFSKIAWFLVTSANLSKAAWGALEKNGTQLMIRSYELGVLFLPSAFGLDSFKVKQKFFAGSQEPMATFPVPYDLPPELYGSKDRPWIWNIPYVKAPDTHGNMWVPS
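Signal: AlphaScreen proximity between streptavidin donor and anti-FITC acceptor beads on intact substrate. Reaction: Tdp1 1 nM, substrate 15 nM final, 5 min RT after 15 min compound preincubation.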
TDP1 cell noCPT = qHTS for Inhibitors of human tyrosyl-DNA phosphodiesterase 1 (TDP1): qHTS in cells in absence of CPT | DT40 Tdp1-/- hTDP1 cells, no CPT, ATP luminescence, 48 h | actives 15% (n = 420,000) | Potency, µM (top dose mostly 46.2 µM), most hits filed as inhibitors; further: nearly all actives have a fitted effect of over 55% in size
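A cellular qHTS used chicken DT40 cells lacking endogenous Tdp1 but carrying stably transfected human TDP1. Compounds were applied without camptothecin, and cell growth kinetics were judged by ATP-dependent luminescence after ≥48 hr.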
IL-1B inflam inh = inflammasome signaling inhibition, IL-1 beta readout; THP-1 LPS/ATP IL-1B secretion, AlphaLISA, 16 h; active compounds read low; activity change, % at 57.5 µM; actives 4.7% (n = 360,000); AID 743279; in the data active means activity change below about -50%; inconclusive means mostly about -30% to -49%
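THP-1 cells pretreated 1 hr with compounds (up to 57.5 uM final), then stimulated with LPS (250 ng/mL final) plus ATP (1.25 mM final); secreted IL-1B measured by AlphaLISA after 16 hr, decreased signal indicating inhibition.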
Six1-Eya2 inh = blocks human Six1 binding to Eya2 | AlphaScreen GST-Six1/His-Eya2 binding, biochemical; active compounds read low | activity change, % (test concentration not listed) | actives 0.56% (n = 360,000); in the data active means activity change below about -65%; inconclusive means mostly about -30% to -63%
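AlphaScreen with GST-Six1 and His-Eya2 (5X mix: 250 nM and 500 nM), glutathione donor and nickel acceptor beads; buffer 50 mM Tris pH 8.0, 300 mM NaCl, 1 mM TCEP; 1 h at 37 C in the dark.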
TDP1 cell CPT = growth inhibition of DT40 Tdp1-/-;hTDP1 cells with camptothecin (screen for TDP1 inhibitors) | chicken DT40 Tdp1-/-;hTDP1 cells + 20 nM CPT, ATP luminescence, 48 h | Potency, µM (titrated, usually from 46.2 µM), hits mostly inhibitors | actives 12% (n = 420,000) | AID 686979; further: nearly all actives have a fitted effect of over 55% in size
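Chicken DT40 Tdp1-/- cells complemented with human TDP1, 400 cells/well, exposed to compounds plus 20 nM camptothecin for at least 48 h at 37 C; viability read as ATP content by CellTiter-Glo luminescence.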
CtBP-E1A blk = blocks the CtBP interaction with E1A. AlphaScreen GST-E1A/His-CtBP binding, 1536-well; active compounds read low. activity change, % (test concentration not listed). actives 0.49% (n = 340,000). AID 651724; in the data active means activity change below about -65%; inconclusive means mostly about -30% to -63%
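Homogeneous bead-based format: GST-tagged E1A captured on glutathione donor beads, His-tagged CtBP on nickel acceptor beads; compounds precede bead addition by 2 h at 37 °C.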
Numbers stand for hits; i = inactive; ? = inconclusive; nt = no result shown; [ ] = another dose, or the depositor's remark. Compounds with a hit are over-represented: about 18% of the library has one in this group of screens. Unless noted, the call rests on the fitted dose curve; in most records, active means well fitted curve in the direction sought with a large enough effect; inconclusive means small, poorly fitted or top-dose-only effect, or another doubt; inactive means no such curve, though single readings can be large; an effect the other way counts as inactive or inconclusive.

SMILES	TDP1 inh	TDP1 cell noCPT	IL-1B inflam inh	Six1-Eya2 inh	TDP1 cell CPT	CtBP-E1A blk
CN(C)Cc1c(O)ccc2occ(C(=O)c3ccc(F)cc3)c12	nt	i	-54	i	?	i
NS(=O)(=O)c1ccc(NC(=O)c2ccc(-c3ccccc3)cc2)cc1	i	i	i	i	i	i
CCN1C(=O)OC2(CCCCC2)C1(C)O (configuration not stated)	i	nt	nt	nt	nt	nt
CCN(C(=O)COC(=O)c1cccnc1Nc1cccc(C(F)(F)F)c1)C1CCS(=O)(=O)C1 (configuration not stated)	i	i	i	i	i	i
COc1c(C)cc(C(=O)C2CCCN(C(=O)C3=C(C)OCCO3)C2)cc1C (configuration not stated)	nt	?	i	i	?	nt
O=C(NCCCCc1ccccc1)c1cccc(NC(=O)C2CCCCC2)c1	nt	26µM	i	i	?	i
Cc1csc(NC(=O)C2CCCCN2S(=O)(=O)c2ccccc2)n1 (configuration not stated)	i	i	i	i	i	i
COc1ccc(C(=O)C2CCCN(Cc3cc(Cl)ccc3O)C2)c(OC)c1 (configuration not stated)	nt	?	-65	i	?	i
CCOC(=O)c1ccccc1NC(=O)CSc1cccc[n+]1[O-]	i	i	i	i	i	i
CCCCNC(=O)Cn1nc(-c2ccc(C)cc2)ccc1=O	nt	i	i	i	i	i
Cc1ccc(-c2cnc3c(Nc4cccc(OC(F)(F)C(F)F)c4)nccn23)cc1	nt	16µM	i	i	23µM	i
O=C(c1cc(-c2cccs2)on1)N1CCc2ccccc2C1	i	i	i	i	i	i
COc1cc(OC)cc(C(=O)N[C@H](C(=O)Nc2ccc(F)cc2F)C(C)C)c1	nt	?	i	i	i	nt
Cc1c(C(=O)OCC(=O)N(C)c2ccccc2)cccc1[N+](=O)[O-]	i	i	i	i	i	i
O=C(NCCCn1ccnc1)c1ccc(-c2cccc(Cl)c2Cl)o1	i	?	i	i	18µM	i
Cc1nc(-c2ccc(F)cc2)c(CC(=O)Nc2ccc(C)c(S(=O)(=O)N3CCOCC3)c2)s1	i	?	i	i	10µM	i
COc1ccc(C)cc1N(C)C(=O)CCc1nc(-c2ccccc2F)no1	i	?	nt	nt	18.4µM	nt
COc1cc2c(cc1O)C(Cc1ccc(O)cc1)[N+](C)([O-])CC2 (configuration not stated)	i	i	i	i	i	i
CCOC(=O)C1(CC2CC2)CCN(Cc2cnc(-c3ccc(OC)cc3)nc2)CC1	nt	16µM	i	i	?	nt
COc1ccc(/C=C/c2ccncc2)c2ccccc12	i	?	i	i	i	i
Cc1cccc(N(C(=O)CNC(=O)c2ccco2)C(C(=O)NC2CCCC2)c2ccncc2)c1 (configuration not stated)	nt	i	i	i	i	i
Cc1ccc(Oc2ccc(/C=N/O)cn2)cc1	i	16µM	i	i	23µM	i
COc1ccc2occ(C(=O)c3coc4ccc(O)c(CN(C)C)c34)c2c1	i	?	i	i	16µM	i
Cc1ccc(-c2nc(CSCC(=O)N3CCN(c4ccccn4)CC3)c(C)o2)cc1	i	20.6µM	i	i	18.4µM	i
CCN(CC(=O)Nc1ccccc1OC)C(=O)c1ccc(NC(=O)c2cccs2)cc1	i	?	i	i	?	nt
SMILES	TDP1 inh	TDP1 cell noCPT	IL-1B inflam inh	Six1-Eya2 inh	TDP1 cell CPT	CtBP-E1A blk
CCN1c2ccccc2-c2nc3ccccc3n2C1c1ccccn1 (configuration not stated)	i	16.4µM	i	i	?	i
COC(=O)c1c(NC(=O)/C(C#N)=C/c2ccccc2)sc2c1C(C(=O)OC)CC2 (configuration not stated)	i[12.3 µM]	i	nt	nt	i	nt
O=C1/C(=C\c2cccnc2)Sc2ccccc21	i	20.6µM	i	i	?	i
CCOC(=O)c1c(C)[nH]c(C)c1S(=O)(=O)N1CCCC(C(=O)N2CCN(c3ccc(Cl)cc3)CC2)C1 (configuration not stated)	i	?	nt	nt	16µM	nt
CCCC(CC)Sc1nc2c([nH]1)c(=S)n(C)c(=O)n2C (configuration not stated)	nt	3.66µM	i	i	3.66µM	i
Cc1ccc(S(=O)(=O)N2C[C@@]3(O)Cn4c(=O)ccc(=O)n4C[C@@]3(OC(=O)NCc3ccccc3F)C2)cc1	nt	i	?	i	i	i
N=c1c2c(-c3ccccc3)c(-c3ccccc3)n(Cc3ccco3)c2ncn1CCCn1ccnc1	i	18.4µM	i	i	18.4µM	i
O=S(=O)(c1ccc2ccccc2c1)N1CCN=C1SCc1cccnc1	i	?	i	i	23.1µM	nt
Cc1oc2ccc(O)c(CN3CCN(Cc4ccccc4)CC3)c2c1C(=O)Nc1cccc(Cl)c1C	i	i	nt	nt	16µM	nt
Cc1ccccc1N(CC(=O)NCCSCc1ccccc1)S(C)(=O)=O	i	i	i	i	i	i
C[C@H]1COC(=O)[C@H](CC(=O)OC(C)(C)C)C/C=C\C[C@@H](CC(=O)N(CCO)Cc2ccccc2)C(=O)N1	i	?	i	i	?	i
C=C(C(=O)c1ccccc1)C(C)CC(=O)c1ccccc1 (configuration not stated)	i	15µM	-106	i	23µM	i
COc1cc(C(O)c2nc(-c3ccc(F)c(Cl)c3)cs2)ccc1F (configuration not stated)	nt	?	?	i	?	i
CCC(C)(C)c1ccc(OCCCC[n+]2cccc(C)c2C)c(C(C)(C)CC)c1	i	0.41µM	-93	i	0.52µM	nt
CC(C)(C)OC(=O)C[C@H]1C/C=C\C[C@@H](CC(=O)N(CCO)Cc2ccccc2)C(=O)N[C@H](C(C)(C)C)COC1=O	i	15µM	i	i	?	i
c1ccc(-c2nnc(CN3CCN(c4ccccn4)CC3)o2)cc1	i	i	nt	nt	i	nt
O=C(CCNc1cc(Cl)cc(Cl)c1)c1ccco1	i	13µM	i	i	13µM	i
O=C(COc1ccc(Cl)cc1)NCc1nnc(SCC(=O)N2CCCc3ccccc32)o1	i	?	i	i	i	i
CC(C)Nc1nc(NC(C)C)nc(N(C)n2cnnc2)n1	i	i	i	i	i	i
C=Cc1cc2c(cc1O)CCC1C2CCC2(C)C(O)CCC12 (configuration not stated)	nt	16.4µM	?	i	?	i
COc1ccc(CCNC(=O)CCn2c(=O)c3cccn3c3ccc(F)cc32)c(OC)c1OC	i	8.2µM	i	i	13µM	i
CCOC(=O)c1ccc(NC(=O)Nc2c(C)nn(C)c2C)cc1	i	i	i	i	i	i
